Measured potencies and affinities stand elsewhere. Results filed as inconclusive are left out. Activity calls are given as the source filed them. Unless noted, no rule for the calls is given here.
Columns and labels:
[1] = RMG-1 ovarian cancer cell viability loss – cherry-pick, dose response (AID 687029;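 active = signal drop whose fitted half-maximal concentration is at most twice the top valid dose, in every test run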;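 also: cells exposed to compound for 96 hours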)
[2] = IOSE-T80 viability loss, PAX8-independent line – cell-based, cherry-pick, selectivity assay for PAX8 inhibitor project, dose response (AID 687032;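 active = fitted half-maximal concentration for viability loss no higher than twice the top valid dose, in every repeat run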;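 also: cells exposed to compound for 96 h before reading; 0% = neutral control wells and -100% = 2 µM mitoxantrone kill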)
[3] = CMV-driven luciferase expression suppression in HEK293 – cell-based, luminescence, dry powder, counter-screen for Pax8 inhibitor project, dose response (AID 743020;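 active = signal-lowering compounds whose fitted half-maximal concentration is at or below twice the top tested dose in every run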;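 also: HEK293 cells stably expressing the CMV luciferase reporter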)
[4] = general cell-killing toxicity readout – plate reader, dry powder samples, cytotoxicity control for PAX8 inhibitor project, dose response (AID 743021)
[5] = OVCAR-3 cell viability loss – plate reader, dry powder samples, PAX8 inhibitor project, dose response (AID 743044); settings: max activity: at 35 µM, active compounds read low unless noted
[6] = toxicity toward immortalized ovarian surface epithelium – cell-based, plate reader, dry powder samples, cytotoxicity control for PAX8 inhibitor project, dose response (AID 743045);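 also: 0% = neutral control median and -100% = positive control median; more negative values mean more cell killing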
[7] = A2780 cell killing – plate reader, dry powder samples, cytotoxicity control, dose response (AID 743046);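 also: 0% = neutral control wells and -100% = cytotoxic reference compound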
[8] = OVCAR8 cell viability loss – plate reader, dry powder samples, PAX8 project, dose response (AID 743197)

Measured: max activity

C[C@H]1CCCCO[C@H](CN(C)C(=O)NC2CCCCC2)[C@@H](C)CN([C@@H](C)CO)C(=O)c2cc(NC(=O)Nc3ccc(C(F)(F)F)cc3)ccc2O1
inactive: [1] | [2] | [3] | [4] | [5] -30.4% | [6] | [7]

C[C@@H]1CCCCO[C@@H](CN(C)Cc2ccc(C(F)(F)F)cc2)[C@H](C)CN([C@H](C)CO)C(=O)c2cc(NC(=O)c3ccccc3)ccc2O1
inactive: [1] | [2] | [3] | [4] | [5] -25.3% | [6] | [8]

C[C@H](O)C#Cc1cnc2c(c1)C(=O)N([C@H](C)CO)C[C@@H](C)[C@@H](CN(C)Cc1ccc(-c3ccccc3)cc1)O2
inactive: [1] | [2] | [3] | [4] | [5] 29.8% [at 2.1 µM, active compounds read low] | [6] | [7] | [8]

C[C@@H]1CCCCO[C@@H](CN(C)Cc2ccc(C(F)(F)F)cc2)[C@H](C)CN([C@@H](C)CO)C(=O)c2cc(NS(=O)(=O)c3ccc(F)cc3)ccc2O1
inactive: [1] | [2] | [3] | [4] | [5] -6.08% | [6] | [7]

N#C[C@@H]1[C@@H](c2ccc(-c3ccccc3F)cc2)[C@@H](CO)N1C(=O)C1CCC1
inactive: [1] | [2] | [3] | [4] | [5] -15.9% | [6] | [7] | [8]

C[C@@H]1CN([C@@H](C)CO)C(=O)c2cc(NC(=O)Nc3ccc(C(F)(F)F)cc3)ccc2O[C@@H](C)CCCCO[C@@H]1CN(C)Cc1ccncc1
inactive: [1] | [2] | [3] | [4] | [5] 59.3% [at 2.1 µM, active compounds read low] | [6] | [7] | [8]

CN(C[C@H]1N[C@@H](CO)[C@@H]1c1ccc(-c2cccc(F)c2)cc1)S(C)(=O)=O
inactive: [1] | [2] | [3] | [4] | [5] 23.7% [at 8 µM, active compounds read low] | [6] | [7]

N#C[C@@H]1[C@@H](c2ccc(-c3cccc(F)c3)cc2)[C@H](CO)N1C(=O)NC1CCCC1
inactive: [1] | [2] | [3] | [4] | [5] 15.7% [at 0.26 µM, active compounds read low] | [7] | [8]

Cc1ccc(S(=O)(=O)N2CC[C@@H]3[C@H](CO)N(C)c4ccc(-c5ccc(C#N)cc5)cc4[C@@H]32)cc1
inactive: [1] | [2] | [3] | [4] | [5] 67.4% [at 2.1 µM, active compounds read low] | [6] | [7]

Cc1ccccc1-c1ccc([C@@H]2[C@@H](CO)N3CCCCN(C(=O)NC4CCCC4)C[C@H]23)cc1
inactive: [1] | [2] | [3] | [4] | [5] -4.19% [at 16 µM, active compounds read low] | [6] | [7] | [8]

C[C@@H]1CCCCO[C@H](CN(C)S(=O)(=O)c2cccs2)[C@@H](C)CN([C@@H](C)CO)C(=O)c2cc(NC(=O)Nc3ccc(C(F)(F)F)cc3)ccc2O1
inactive: [1] | [2] | [3] | [4] | [5] -21.9% | [6] | [7] | [8]

O=C(C[C@@H]1CC[C@@H]2[C@H](COC[C@H](O)CN2S(=O)(=O)c2ccccc2Cl)O1)N1CCC(Cc2ccccc2)CC1
inactive: [1] | [2] | [3] | [4] | [5] -15.3% | [7]

COc1ccc(S(=O)(=O)Nc2ccc3c(c2)C(=O)N([C@H](C)CO)C[C@H](C)[C@@H](CN(C)S(=O)(=O)c2ccc(F)cc2)OCCCC[C@H](C)O3)cc1
inactive: [1] | [2] | [3] | [4] | [6]

C[C@@H]1CCCCO[C@@H](CN(C)Cc2ccc(C(F)(F)F)cc2)[C@H](C)CN([C@@H](C)CO)C(=O)c2cc(NC(=O)NC3CCCCC3)ccc2O1
not listed: [5] | [8]
inactive: all other assays above

O=C1CN(S(=O)(=O)Cc2ccccc2)C[C@@H]2[C@@H](c3ccc(C#CCC4CCCC4)cc3)[C@@H](CO)N12
inactive: [1] | [2] | [3] | [4] | [6]

C[C@H](CO)N1C[C@H](C)[C@@H](CN(C)Cc2ccc(Oc3ccccc3)cc2)Oc2ccc(NS(=O)(=O)c3ccc(Cl)cc3)cc2CC1=O
not listed: [5] | [8]
inactive: all other assays above

O=C(Nc1cccc(F)c1)N1CCCCN2[C@@H](CO)[C@@H](c3ccc(C#Cc4ccccc4)cc3)[C@@H]2C1
not listed: [5] | [8]
inactive: all other assays above

C[C@@H]1CN([C@H](C)CO)C(=O)c2cc(NC(=O)Nc3ccc4c(c3)OCO4)ccc2O[C@@H](C)CCCCO[C@H]1CN(C)Cc1ccc(C(F)(F)F)cc1
inactive: [1] | [2] | [3] | [4] | [6]

C[C@@H]1CCCCO[C@H](CN(C)Cc2ccc(C(F)(F)F)cc2)[C@H](C)CN([C@H](C)CO)C(=O)c2cc(NC(=O)Cc3ccccc3)ccc2O1
not listed: [5] | [8]
inactive: all other assays above

COc1ccccc1NC(=O)N1CCCCN2[C@@H](CO)[C@@H](c3ccc(C#Cc4ccccc4)cc3)[C@@H]2C1
not listed: [5] | [8]
inactive: all other assays above

C[C@@H]1CCCCO[C@H](CN(C)Cc2ccc(C(F)(F)F)cc2)[C@@H](C)CN([C@@H](C)CO)C(=O)c2cc(NS(=O)(=O)c3ccc(F)cc3)ccc2O1
inactive: [1] | [2] | [3] | [4] | [6]

O=C(C1CCCC1)N1CC[C@@H]2[C@H](CO)Nc3ccc(C4=CCCCC4)cc3[C@@H]21
not listed: [5] | [8]
inactive: all other assays above

C[C@@H]1CN([C@H](C)CO)C(=O)c2cc(NS(=O)(=O)c3ccc(Cl)cc3)ccc2O[C@@H](C)CCCCO[C@H]1CN(C)Cc1ccc2c(c1)OCO2
not listed: [5] | [8]
inactive: all other assays above

C[C@@H]1CCCCO[C@H](CN(C)Cc2ccc(Cl)c(Cl)c2)[C@@H](C)CN([C@@H](C)CO)C(=O)c2cc(NC(=O)Nc3ccc(F)cc3)ccc2O1
inactive: [1] | [2] | [3] | [4] | [6]

C[C@H]1CCCCO[C@@H](CN(C)Cc2ccc(C(F)(F)F)cc2)[C@@H](C)CN([C@@H](C)CO)C(=O)c2cc(NC(=O)Nc3ccc4c(c3)OCO4)ccc2O1
not listed: [5] | [8]
inactive: all other assays above

C[C@@H]1CN([C@@H](C)CO)C(=O)c2cc(NC(=O)Nc3ccc(C(F)(F)F)cc3)ccc2O[C@H]1CN(C)C(=O)Nc1ccc(C(F)(F)F)cc1
not listed: [5] | [8]
inactive: all other assays above
